{
  "source": "PubChem BioAssay AID1272365",
  "about": "(Small Molecule Screening Facility, UW Madison, 2018)",
  "note": "Values joined by “and” are separate entries in the source; they are usually repeats but may differ in a detail not shown here. Equal entries are not always repeated. Among all 430,000 compounds or so, about 2,600 (0.6%) were called active. No stated cut-off is given here; in the data, active means inhibition mostly above about 37% (no sharp cut-off); inactive means mostly below about 20%. The full list was thinned out, with actives kept by preference.",
  "data": [
    {"system": "PriA–SSB C-terminal tail interaction (Klebsiella pneumoniae)", "assay": "inhibitors of Klebsiella pneumoniae PriA binding to SSB C-terminal tail, primary screen, biochemical, AlphaScreen (AID 1272365);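 further: plate controls were negative control peptide for no effect and reference peptide for full effect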", "conditions": "AlphaScreen SSBct-PriA binding, biotinylated peptide; at 33 µM, hits give high values", "values": [
      {"smiles": "CN(C)CCN(C(=O)CCOc1ccccc1)c1nc2cc3c(cc2s1)OCO3", "inhibition": "7% (inactive)"},
      {"smiles": "CC(OC(=O)CN1C(=O)COc2ccccc21)C(=O)NCc1ccc(F)cc1", "note": "(configuration not stated)", "inhibition": "4.53% (inactive)"},
      {"smiles": "CC(C)NC(=O)c1ccc(Sc2ccccc2)c([N+](=O)[O-])c1", "inhibition": "-10.4% (inactive)"},
      {"smiles": "CC1CN(S(=O)(=O)c2ccc(C(=O)N(CCN(C)C)c3nc4cc5c(cc4s3)OCCO5)cc2)CC(C)O1", "note": "(configuration not stated)", "inhibition": "15% (inactive)"},
      {"smiles": "NC(=O)CSc1ccc2nnc(-c3ccccn3)n2n1", "inhibition": "72% (active)"},
      {"smiles": "COC(=O)c1ccc(NC(=O)C2CCCN(c3ccc(-c4ccc(F)cc4)nn3)C2)cc1", "note": "(configuration not stated)", "inhibition": "-17% (inactive)"},
      {"smiles": "O=C(NCC(F)(F)F)C1CCN(c2cc(-n3cncn3)ncn2)CC1", "inhibition": "4% (inactive)"},
      {"smiles": "O=C(c1ccccc1F)N1CCN(c2ccc(-c3cccnc3)nn2)CC1", "inhibition": "-8% (inactive) and -16% (inactive)"},
      {"smiles": "O=C(NCCCc1ccccc1)C(=O)NCC1OCCN1S(=O)(=O)c1ccccc1", "note": "(configuration not stated)", "inhibition": "-3.21% (inactive)"},
      {"smiles": "Cc1cc(NC(=O)C(=O)NCc2cccnc2)ccc1N1CCCC1=O", "inhibition": "0% (inactive)"},
      {"smiles": "Cc1ccccc1-n1c(O)c(C=CC=Nc2ccccc2)c(=O)[nH]c1=O", "inhibition": "4.92% (inactive)"},
      {"smiles": "CC(=NNC(=O)c1c(Cl)c(C)nn1C)c1cccc(NC(=O)C2CCCC2)c1", "inhibition": "2.34% (inactive)"},
      {"smiles": "CCSc1nnc(NC(=O)CSc2nnc(CNC(=O)c3cccs3)o2)s1", "inhibition": "-13% (inactive)"},
      {"smiles": "Cc1ccccc1OCCC(=O)Nc1c(C)n(C)n(-c2ccccc2)c1=O", "inhibition": "-12.4% (inactive)"},
      {"smiles": "O=S(=O)(NCc1cc(C2CC2)n(C2CCCC2)n1)c1ccc(Br)s1", "inhibition": "-11% (inactive)"},
      {"smiles": "Cc1ccc(SCCC(=O)Nc2cccc(Cl)c2Cl)cc1", "inhibition": "-17% (inactive) and -19% (inactive)"},
      {"smiles": "CCCS(=O)(=O)N1CCc2ccc(NC(=O)c3ccc(Br)o3)cc2C1", "inhibition": "-14% (inactive)"},
      {"smiles": "O=C(NC[C@H]1CCCN1c1ccccc1)c1cc(-c2ccco2)[nH]n1", "inhibition": "47% (active)"},
      {"smiles": "CC(C)Sc1ccc(C(=O)Nc2nc(-c3ccccn3)cs2)cc1", "inhibition": "50.6% (inactive)"},
      {"smiles": "O=C1C(=O)N(CN2CCN(C(c3ccccc3)c3ccccc3)CC2)c2ccccc21", "inhibition": "-1% (inactive)"},
      {"smiles": "COc1cc(NC(=O)NCCc2ccc3c(c2)CCCN3C)cc(OC)c1", "inhibition": "63% (active)"},
      {"smiles": "CCCOc1ccc(-c2nc(C#N)c(N3CCCCC3)o2)cc1", "inhibition": "90% (active)"},
      {"smiles": "O=S(=O)(/C=C/c1ccccc1)N1CCCSCC1CN1CCOCC1", "note": "(configuration not stated)", "inhibition": "-4% (inactive)"},
      {"smiles": "COc1ccc(OC)c2sc(N(CCCN3CCOCC3)C(=O)c3cc(C)no3)nc12", "inhibition": "3% (inactive)"},
      {"smiles": "O=C(C1CC(=O)N(c2ccc(F)cc2)C1)N1CCN(c2ccccc2)CC1", "note": "(configuration not stated)", "inhibition": "-4.67% (inactive)"},
      {"smiles": "O=C(NCc1ccco1)C(=O)Nc1c2c(nn1-c1ccc(F)cc1)CSC2", "inhibition": "-7% (inactive)"},
      {"smiles": "O=C1CCCC(=O)N1CCS(=O)(=O)N1CCC(c2nnc(-c3ccco3)s2)CC1", "inhibition": "-4% (inactive)"},
      {"smiles": "CC(C)CS(=O)(=O)C1CN(C(=O)c2ccc3nsnc3c2)C1", "inhibition": "-14% (inactive)"},
      {"smiles": "COC(=O)c1ccccc1NC(=O)c1snnc1C", "inhibition": "-11% (inactive)"},
      {"smiles": "O=C(Nc1cnc(N2CCN(c3ccccc3)CC2)nc1)c1c(F)cccc1F", "inhibition": "-6% (inactive)"},
      {"smiles": "COc1ccc(CCS(=O)(=O)NCC(=O)N2CCOC(c3ccccc3)C2)cc1", "note": "(configuration not stated)", "inhibition": "2% (inactive)"},
      {"smiles": "Cc1ccc(/C=C/S(=O)(=O)N2CC(S(=O)(=O)c3ccc(F)cc3)C2)cc1", "inhibition": "-9% (inactive)"},
      {"smiles": "Cc1ccc2nc(N(CCN(C)C)C(=O)c3ccc(S(=O)(=O)N4CCCCCC4)cc3)sc2c1", "inhibition": "35% (active)"},
      {"smiles": "CCOc1cc(-c2nnc(NC(=O)c3cc(Cl)ccc3Cl)o2)cc(OCC)c1OCC", "inhibition": "0% (inactive)"},
      {"smiles": "CC1(C)CC(=O)c2sc(NC(=O)C3CCCCN3S(C)(=O)=O)nc2C1", "note": "(configuration not stated)", "inhibition": "-7% (inactive)"},
      {"smiles": "Cc1ccc(C(=O)NC(=S)NCc2cccnc2)cc1", "inhibition": "46.3% (active)"},
      {"smiles": "COC(=O)c1c(NC(=O)c2cc(C)no2)sc2c1CCCC2", "inhibition": "0% (inactive)"},
      {"smiles": "O=C(Nc1nncs1)c1ccc(S(=O)(=O)NC2CC2)cc1", "inhibition": "0% (inactive) and -28% (inactive)"},
      {"smiles": "Cc1ccc(Nc2cc(C)nc3c(C)ccc([N+](=O)[O-])c23)cc1", "inhibition": "106% (active)"},
      {"smiles": "Cc1cc(S(=O)(=O)N2CCOC23CCN(C(=O)c2cc(=O)c4ccccc4o2)CC3)ccc1F", "inhibition": "-9% (inactive)"},
      {"smiles": "NCCc1csc2nc(-c3cccc(F)c3)nn12", "inhibition": "16% (inactive)"},
      {"smiles": "COc1ccc(C(=O)C=C(C)NCc2ccc3c(c2)OCO3)cc1", "inhibition": "12.8% (inactive)"},
      {"smiles": "COc1ccc(Cn2c(CO)cnc2SCC(=O)Nc2cccc3ccccc23)cc1", "inhibition": "41% (active)"},
      {"smiles": "O=C(NCc1cccs1)C(=O)Nc1cccc(F)c1", "inhibition": "-15% (inactive)"},
      {"smiles": "COC(=O)c1ccc2c(=O)n(CCCC(=O)NCc3cccs3)c(=S)[nH]c2c1", "inhibition": "-3% (inactive)"},
      {"smiles": "CS(=O)(=O)N1CCN(C(=O)c2cnn3c2OCCC3)CC1", "inhibition": "6% (inactive)"},
      {"smiles": "Cc1cc(F)ccc1S(=O)(=O)N1CCCOC1CNC(=O)C(=O)NCCC1=CCCCC1", "note": "(configuration not stated)", "inhibition": "2.41% (inactive)"},
      {"smiles": "O=C(CNc1ccc2ccccc2c1)NN=Cc1ccc(C(=O)O)cc1", "inhibition": "13.8% (inactive)"},
      {"smiles": "O=C(NCCn1ccnc1-c1ncccn1)NCc1cccs1", "inhibition": "71% (active)"},
      {"smiles": "CCCCn1c(NS(=O)(=O)c2ccc(Cl)cc2)c(S(=O)(=O)c2ccc(C)cc2)c2nc3ccccc3nc21", "inhibition": "54.8% (inactive)"},
      {"smiles": "COc1ccc(NC(=O)Cn2ncn3nc(-c4ccc(F)cc4)cc3c2=O)cc1Cl", "inhibition": "6% (inactive)"},
      {"smiles": "CC(C)C(=NNC(=O)Nc1ccccc1)c1ccccc1", "inhibition": "-2.11% (inactive)"},
      {"smiles": "CCC(C)c1ccccc1N1CC(C(=O)N2CCN(S(=O)(=O)c3ccc(F)cc3)CC2)CC1=O", "note": "(configuration not stated)", "inhibition": "44% (active)"},
      {"smiles": "COc1ccccc1CCNC(=O)C(=O)NC[C@@H](c1ccco1)N1CCc2ccccc21", "inhibition": "8% (inactive)"},
      {"smiles": "O=C(NNC(=O)c1ccccc1[N+](=O)[O-])Nc1ccccc1C(F)(F)F", "inhibition": "-2.15% (inactive)"},
      {"smiles": "CC1(C)N=C(SCC(=O)Nc2ccc(Br)cc2)C(c2ccccc2)=N1", "inhibition": "-5% (inactive)"},
      {"smiles": "COc1ccc(-c2nnc(SCC(=O)Nc3cccnc3Cl)n2C)cc1", "inhibition": "2.83% (inactive)"},
      {"smiles": "O=S(=O)(CCc1ccccc1)NCC(O)c1ccoc1", "note": "(configuration not stated)", "inhibition": "-25% (inactive)"},
      {"smiles": "CCc1ccccc1NC(=O)NCCOc1ccc2nnc(-c3cccc(F)c3)n2n1", "inhibition": "-4% (inactive)"},
      {"smiles": "COc1ccccc1CNC(=O)CSc1nc2c(-c3ccccc3)c[nH]c2c(=O)n1C1CC1", "inhibition": "-8% (inactive)"},
      {"smiles": "COc1ccc2c(c1)C(C)=CC(C)(C)N2C(=O)Nc1ccccc1", "inhibition": "38.4% (active)"},
      {"smiles": "Brc1c(-c2ccccc2)nc2n1CCC2", "inhibition": "57% (active)"}
    ]}
  ]
}
